Compound activity as filed in PubChem.
Only some compounds are listed: those with a hit (about 12% of all), similar ones and a draw of the others.
BAZ2B inh: BAZ2B (human) inhibition | 360,000 compounds, 4.4% hits | Q9UIF8 | AID 504333 | Potency, µM (highest dose often 114 µM), actives largely listed as inhibitors | AlphaScreen BAZ2B-H3K14Ac peptide displacement; also: nearly all actives have a fitted effect of over 60% in size
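AlphaScreen luminescence quantifies BAZ2B engagement of H3K14Ac peptide; the protein and biotinylated peptide are both at 50 nM final, buffer PBS pH 7.4 with 0.01% Tween-20, all steps at room temperature.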
PLK1 PBD block: blocks phosphopeptide binding to human PLK1 polo-box domain; Potency, µM, hits mostly inhibitors; Plk1 PBD binding of FITC phosphopeptide, fluorescence polarization; 360,000 compounds, 2.8% hits; AID 720504; P53350; also: series mostly up to about 57 µM; nearly all actives have a fitted effect of over 65% in size
PI5P4Ka inh: inhibitors of human PI5P4K alpha; max response, %; PI5P4Kalpha enzyme, ADP-Glo luminescence, 60 min; hits give low values; P48426; 330,000 compounds, 1.2% hits; active = max response of -50% or lower; inconclusive = between -30% and -50%; inactive = -30% or higher; also: value at the top dose of about 77 µM
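Controls without substrate or without enzyme flank wells where PI5P4Kalpha converts substrate using 5 microM ATP (final). Incubation lasts 60 minutes at room temperature; ADP formed is read by ADP-Glo luminescence.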
G9a block: blocks human histone lysine methyltransferase G9a | G9a H3K9 monomethylation, AlphaScreen, 2 h | Potency, µM (series often up to 102 µM), hits mostly inhibitors | 350,000 compounds, 8.8% hits; also: nearly all actives have a fitted effect of over 75% in size
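Signal arises when biotinylated H3K9 peptide, once monomethylated, bridges streptavidin donor and antibody-captured acceptor beads. Enzyme at 20 nM was preincubated 15 min with test compounds; peptide 500 nM and SAM 20 uM then reacted for 2 h.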
JMJD2A Tudor inh: blocks the human JMJD2A Tudor domain; O75164; AlphaScreen JMJD2A-Tudor / H3K4me3 peptide binding; Potency, µM (highest dose often 114 µM), actives largely listed as inhibitors; 390,000 compounds, 4.4% hits; AID 504339; also: nearly all actives have a fitted effect of over 50% in size
HP1b chromo inh: inhibitors of HP1-beta chromodomain binding to methylated histone tails. P83916. AlphaScreen HP1-beta / biotin-H3K9me3 peptide binding. Potency, µM (highest dose often 114 µM), actives largely listed as inhibitors. 390,000 compounds, 0.56% hits; also: nearly all actives have a fitted effect of over 70% in size
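HP1-beta protein (50 nM final) preincubated 30 min at room temperature with biotinylated H3(1-18)K9me3 peptide (50 nM) in PBS pH 7.4, 0.01% Tween-20, then compound added for 30 min. AlphaScreen streptavidin donor/nickel chelate acceptor beads (10 ug/mL final), 30 min dark, luminescence read.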
Each line names hits and unclear results; the compound was inactive in the other large screens; ! = a repeat was not active. Unless noted, calls follow the shape of the dose curve; as a rule, active = well fitted curve in the direction sought with a large enough effect; inconclusive = small, poorly fitted or top-dose-only effect, or another doubt; inactive = no such curve, though single readings can be large; an effect the other way counts as inactive or inconclusive.

COc1ccc(-n2nc(C(=O)Nc3ccccc3OC)c3c4ccccc4n(C)c3c2=O)cc1Cl	none (no result: PLK1 PBD block, PI5P4Ka inh)
N=C1/C(=C\c2ccc(-c3ccc(C(=O)O)cc3)o2)C(=O)N=C2SC=C(c3ccccc3)N12	BAZ2B inh 4.47µM, PLK1 PBD block inconclusive, PI5P4Ka inh -70.3, JMJD2A Tudor inh 14.1µM, HP1b chromo inh 15.8µM (no result: G9a block)
CC1(C)CC(=O)C2=C(C1)NC1=C(C(=O)c3ccccc31)C2c1cccnc1 (stereo unspecified)	BAZ2B inh inconclusive, PLK1 PBD block inconclusive, G9a block inconclusive, JMJD2A Tudor inh inconclusive
Cc1csc(Sc2ccc(C(=O)OCC(=O)Nc3ccc(F)cc3[N+](=O)[O-])cc2[N+](=O)[O-])n1	G9a block 35µM, JMJD2A Tudor inh inconclusive
CN(c1ccc([N+](=O)[O-])cc1C(N)=O)C1CCCCC1	BAZ2B inh 79µM
CCN(CC)CCN1C(=O)C(=O)/C(=C(/O)c2ccc(F)cc2)C1c1ccncc1 (stereo unspecified)	none
Oc1ccccc1N=N/C(=N/Nc1ccccc1O)c1ccccc1	BAZ2B inh inconclusive, PI5P4Ka inh inconclusive
CC(C)CN(C(=O)COC(=O)c1cnccn1)c1c(N)n(Cc2ccccc2)c(=O)[nH]c1=O	G9a block inconclusive
O=C1C(=O)N(CCCN2CCOCC2)C(c2ccc(F)cc2)/C1=C(\O)c1ccc2c(c1)OCCO2 (stereo unspecified)	G9a block 44.7µM
Cc1cccc(C(=O)NCC(c2ccco2)N2CCc3ccccc32)c1 (stereo unspecified)	BAZ2B inh inconclusive, JMJD2A Tudor inh inconclusive
NS(=O)(=O)c1ccc(NC(=S)NC2CCCCCC2)cc1	PLK1 PBD block 18.9µM, G9a block inconclusive
CN1CCN(C(=O)c2ccccc2NC(=O)c2ccccc2Br)CC1	none
COc1cccc(NC(=O)/C=C/c2ccc([N+](=O)[O-])cc2)c1	BAZ2B inh inconclusive, PLK1 PBD block inconclusive, G9a block 7.9µM
CSc1nc(N)c2ncn([C@@H]3O[C@H](COP(=O)(O)OP(=O)(O)OP(=O)(O)O)[C@@H](O)[C@H]3O)c2n1	none (no result: BAZ2B inh, PLK1 PBD block, PI5P4Ka inh, JMJD2A Tudor inh, HP1b chromo inh)
COc1ccc(N2CCN(Cc3cccn3-c3nnc(N4CCN(C5CCCCC5)CC4)s3)CC2)cc1	BAZ2B inh inconclusive, G9a block inconclusive, JMJD2A Tudor inh 50µM, HP1b chromo inh inconclusive (no result: PLK1 PBD block, PI5P4Ka inh)
CC1Cc2ccccc2N1C(=O)COC(=O)c1ccco1 (stereo unspecified)	none (no result: BAZ2B inh, G9a block, JMJD2A Tudor inh, HP1b chromo inh)
Cc1cccc(/C=N/NC(=O)c2cc3c(s2)-c2ccccc2CC3)c1	PLK1 PBD block 21µM
Oc1c(N=NC(=S)Nc2ccccc2F)c2ccccc2n1Cc1ccccc1	BAZ2B inh inconclusive, G9a block 17.8µM, JMJD2A Tudor inh inconclusive, HP1b chromo inh inconclusive
COc1ccccc1NS(=O)(=O)c1cc(NC(=O)C2CCC2)ccc1N1CCCCC1	PLK1 PBD block 6µM, G9a block 3.5µM, JMJD2A Tudor inh inconclusive
O=c1cc(-c2nn[nH]n2)[nH]c(=O)[nH]1	PI5P4Ka inh -70, JMJD2A Tudor inh inconclusive (no result: BAZ2B inh, G9a block)
CC(C)CSc1ccc(S(=O)(=O)NCC(=O)O)cc1[N+](=O)[O-]	G9a block 50.1µM
Cc1ccccc1NC(=O)CSc1nnc(C)c2ccccc12	none
CCc1nc(Nc2ccc(O)cc2)c2oc3ccccc3c2n1	BAZ2B inh inconclusive, G9a block inconclusive
CCS(=O)(=O)N1CCc2cc(C(=O)Nc3cc([N+](=O)[O-])ccc3C)ccc21	BAZ2B inh inconclusive, G9a block inconclusive, JMJD2A Tudor inh inconclusive (no result: PLK1 PBD block, PI5P4Ka inh)
Cc1ccc(S(=O)(=O)NCC(=O)NCC(=O)OCC(=O)N2CC(=O)Nc3ccccc32)cc1C	PLK1 PBD block 17µM, JMJD2A Tudor inh inconclusive, HP1b chromo inh inconclusive
Cc1cc(C)c(OCC(=O)N(C)CC(=O)Nc2ccc(N3CCOCC3)cc2)c(C)c1	G9a block inconclusive
CCN(CC)c1cccc(OCC(=O)N2c3ccccc3CC2C)c1 (stereo unspecified)	BAZ2B inh inconclusive, G9a block 10µM, JMJD2A Tudor inh inconclusive
